The test system of assay [1] is transactivating tegument protein VP16 (Human herpesvirus 1). The assay can be described thus: compounds suppressing VP16-driven luciferase signal – cell-based, luminescence, single concentration, counter-screen for SRC2 inhibitor project (AID 652007). Conditions: cell-based VP16 transactivation luciferase reporter, at 8.9 µM, stronger effect = higher value. In general terms: A counterscreen serves to expose hits that act by an unwanted route or on another target.

Assay [2] has as its target Nuclear receptor coactivator 2 (Homo sapiens) (UniProt Q15596). In words: inhibition of GAL4-SRC2 driven luciferase expression – cell-based, luminescence, HEK293, triplicate, confirmation (AID 652008;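 active means mean inhibition above 46.5%, the solvent-only control mean plus 3 SD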;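 further: 0% = DMSO-treated cells and 100% = Gossypol at 36 µM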). Particulars: HEK293 GAL4-SRC2 luciferase reporter, at 8.9 µM, stronger effect = higher value.

Values without a mark were called inactive. Calls of active or inactive are those of the source. Unless noted, no stated cut-off is given here; in the data, active means inhibition above about 36%; inactive means the rest.

Chain of Nuclear receptor coactivator 2 (Homo sapiens) (Q15596 whole entry, looked up, the tested form may be a part): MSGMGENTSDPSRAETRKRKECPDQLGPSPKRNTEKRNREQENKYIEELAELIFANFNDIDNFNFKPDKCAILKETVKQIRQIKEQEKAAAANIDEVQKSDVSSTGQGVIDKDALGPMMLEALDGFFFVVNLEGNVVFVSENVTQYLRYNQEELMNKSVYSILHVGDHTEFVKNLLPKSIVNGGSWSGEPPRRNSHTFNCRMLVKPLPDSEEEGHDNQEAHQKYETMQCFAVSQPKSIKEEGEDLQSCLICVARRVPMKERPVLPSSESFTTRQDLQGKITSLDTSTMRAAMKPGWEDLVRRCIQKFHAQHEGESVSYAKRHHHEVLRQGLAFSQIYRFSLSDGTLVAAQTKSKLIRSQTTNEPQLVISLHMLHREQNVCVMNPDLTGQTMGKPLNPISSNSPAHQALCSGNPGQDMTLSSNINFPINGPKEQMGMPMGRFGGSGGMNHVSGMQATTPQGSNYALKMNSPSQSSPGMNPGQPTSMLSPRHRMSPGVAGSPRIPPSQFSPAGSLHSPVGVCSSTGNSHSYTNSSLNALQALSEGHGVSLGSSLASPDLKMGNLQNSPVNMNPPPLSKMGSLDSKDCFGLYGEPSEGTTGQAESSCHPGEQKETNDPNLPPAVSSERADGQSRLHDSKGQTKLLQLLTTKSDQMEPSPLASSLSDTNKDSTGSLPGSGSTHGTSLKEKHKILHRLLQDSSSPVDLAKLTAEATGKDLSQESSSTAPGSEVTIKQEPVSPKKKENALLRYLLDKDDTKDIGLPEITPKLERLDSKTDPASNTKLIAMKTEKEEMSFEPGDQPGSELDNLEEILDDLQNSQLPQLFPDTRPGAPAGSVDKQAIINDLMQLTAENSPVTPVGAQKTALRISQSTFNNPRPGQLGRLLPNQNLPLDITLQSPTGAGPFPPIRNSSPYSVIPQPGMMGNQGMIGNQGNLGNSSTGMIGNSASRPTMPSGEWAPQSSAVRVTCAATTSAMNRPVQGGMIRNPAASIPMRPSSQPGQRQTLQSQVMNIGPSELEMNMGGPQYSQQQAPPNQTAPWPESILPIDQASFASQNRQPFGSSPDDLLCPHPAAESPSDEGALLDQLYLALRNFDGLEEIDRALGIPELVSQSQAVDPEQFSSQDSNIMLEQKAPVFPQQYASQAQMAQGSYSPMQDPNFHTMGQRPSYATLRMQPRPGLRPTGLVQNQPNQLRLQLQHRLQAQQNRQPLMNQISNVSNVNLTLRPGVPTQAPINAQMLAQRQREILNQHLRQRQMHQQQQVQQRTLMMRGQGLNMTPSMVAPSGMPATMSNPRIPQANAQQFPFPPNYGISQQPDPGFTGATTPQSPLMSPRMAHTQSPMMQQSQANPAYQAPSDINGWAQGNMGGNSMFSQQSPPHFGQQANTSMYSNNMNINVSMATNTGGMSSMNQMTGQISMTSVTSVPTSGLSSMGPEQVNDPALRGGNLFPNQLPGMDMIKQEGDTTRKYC

A word on the inhibition: it is the change of the read-out against control, counted positive when it falls. `Cc1ccc([C@@H]2CC=C(C(=O)O)[C@H](c3ccccc3)N2S(=O)(=O)c2ccccc2C)cc1`: the inhibition in assay [1] is 0.1%; in assay [2] it was -13%.
The matching figures for `O=C(COC(=O)CCCOc1ccc(Cl)cc1Cl)NCc1ccccc1`: 0.2% and 15.4%.
For `C=CC(=O)NN(C)c1ncc(C(F)(F)F)cc1Cl`, in that order: 15.4% and 7.42%.
For `CC(C)[C@H](CO)Nc1nc(NCc2ccc(S(N)(=O)=O)cc2)c2ncn(C(C)C)c2n1`, in that order: 14.3% and 37.8%.
With `CCOc1ccc(NC(=O)CN(C)C(=O)c2cn(-c3ccccc3)nc2-c2cccs2)cc1OCC`, the inhibition in assay [1] was -4.29%; in assay [2] it was 16%.
In the case of `CCOc1cccc(NC(=O)C2CCCN(S(=O)(=O)c3ccc(OC)cc3)C2)c1` (centres undefined), the inhibition is -26.5% in assay [1] and -6.98% in assay [2].
On to `Cc1c(CCC(=O)N[C@@H](C)C(=O)O)c(=O)oc2cc3oc4c(c3cc12)CCCC4`, for which the inhibition was 38.8% (active) in assay [1] and 60.1% (active) in assay [2].
The matching figures for `C=CS(=O)(=O)N(Cc1ccc(F)cc1)C(=C)C(=O)OC`: 33.7% and -13.2%.
As for `COc1ccc(S(=O)(=O)Nc2cc(Sc3ncn[nH]3)c(O)c3ccccc23)cc1`, the inhibition in assay [1] is 26.7%; in assay [2], 10.1%.
For `CN(Cc1ccc(Cl)cc1)C(=O)CCl`, in that order: 29.1% and 25.3%.
The matching figures for `COc1ccc(C(=O)NC(=C(Cl)Cl)S(=O)(=O)c2ccc(C)cc2)cc1`: 3.97% and 36.6%.
For `CCCNC(=O)C[C@H]1C[C@H]2c3cc(NC(=O)Nc4ccc(F)cc4)ccc3O[C@H]2[C@@H](CO)O1`, in that order: 4.81% and -7.94%.

The values above are taken from PubChem BioAssay.
